TGFb SMAD3 inh: qHTS for Inhibitors of TGF-b; Potency, µM (series often up to 46.1 µM), actives largely listed as inhibitors; AID 588855, 2011; HepG2 CAGA-GFP TGF-b/SMAD3 reporter, GFP fluorescence, 18 h; TGF-beta stimulated, 500 pg/mL final; hit rate 1.2% among 410,000; also: nearly all actives have a fitted effect of over 65% in size
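Inhibition of TGF-beta-driven CAGA-GFP reporter expression in HEPG2 cells is measured by cellular GFP fluorescence after 18 h stimulation with 500 pg/mL recombinant TGF-beta in 1% FBS medium at 37 degrees C.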
KB-V1 MDR tox: qHTS assay for MDR1-selective chemotherapeutics: Primary screen using the drug-selected MDR subline cells KB-V1; KB-V1 MDR cells viability, CellTiter-Glo, 72 h; Potency, µM (series often up to 46.1 µM), actives largely listed as cytotoxic; hit rate 3.4% among 400,000; AID 1347076, 2019; also: nearly all actives have a fitted effect of over 60% in size
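KB-V1 cells (P-gp-expressing MDR subline of KB-3-1) in phenol-red-free DMEM with 10% FBS were exposed to library compounds over a concentration series for 72 h at 37 degrees C. Viability read by CellTiter-Glo luminescence; concentration-effect curves fitted after normalization.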
HT1080 IDH1KD tx: qHTS for induction of synthetic lethality in tumor cells producing 2HG: qHTS for the HT-1080-IDH1KD cell line; hit rate 2% among 360,000; Potency, µM (doses to about 46.1 µM), actives largely listed as cytotoxic; HT-1080 IDH1 knockdown viability, ATP luminescence, 48 h; AID 686971, 2013
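% activity derives from luminescence (CellTiter-Glo), normalised to DMSO and no-cell wells. HT-1080-IDH1KD cells, 750/well, had 48 h compound exposure at 37 °C.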
KB-3-1 cytotox: qHTS assay for MDR1-selective chemotherapeutics: Primary screen using the parental adenocarcinoma cell KB-3-1; KB-3-1 viability, CellTiter-Glo ATP luminescence, 72 h; Potency, µM (doses to about 46.1 µM), usual class: cytotoxic; hit rate 1.4% among 400,000; also: nearly all actives have a fitted effect of over 60% in size
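Multi-concentration cytotoxicity screen in KB-3-1 cells grown in DMEM lacking phenol red with 10% FBS. After 72 h at 37 °C with compound, ATP-dependent luminescence was recorded.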
HepG2 viability: qHTS for Inhibitors of TGF-b: Cytotox Counterscreen; HepG2 CAGA-GFP viability, ATP luminescence, 18 h; hit rate 0.76% among 410,000; Potency, µM (doses to about 46.1 µM), actives largely listed as cytotoxic
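HepG2 CAGA-GFP cells (1000/well, DMEM with 1% FBS) received compound, then TGF-beta at 500 pg/mL final, and were incubated 18 hours at 37 degrees C. Viability was read by CellTiter-Glo luminescence. Media-only wells were set as complete cell-killing and DMSO as no toxicity.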
HT1080-NT tox: qHTS for induction of synthetic lethality in tumor cells producing 2HG: qHTS for the HT-1080-NT fibrosarcoma cell line. hit rate 1.6% among 360,000. HT-1080-NT fibrosarcoma viability, CellTiter-Glo ATP luminescence, 48 h. Potency, µM (top dose mostly 46.1 µM), usual class: cytotoxic. AID 686970, 2013;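 also: NT is the 2HG producing partner of a matched IDH1 knockdown line; nearly all actives have a fitted effect of over 55% in size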
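Toxicity toward the 2HG-producing NT line was scored as %Activity, normalised to DMSO and no-cell wells, from CellTiter-Glo luminescence after 48 hours' treatment.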
Large screens that a line does not name were inactive; ! = a repeat was not active. In the library only some 6.6% were active in any assay of this set; here they are far more common. Calls follow the shape of the dose curve; as a rule, active = well fitted curve in the direction sought with a large enough effect; inconclusive = small, poorly fitted or top-dose-only effect, or another doubt; inactive = no such curve, though single readings can be large; an effect the other way counts as inactive or inconclusive.

C[C@H](CO)N1C[C@H](C)[C@H](CN(C)S(=O)(=O)c2cn(C)cn2)Oc2ccc(NC(=O)Nc3ccc(C(F)(F)F)cc3)cc2CC1=O	TGFb SMAD3 inh inconclusive, KB-V1 MDR tox inconclusive, HT1080 IDH1KD tx 23µM, KB-3-1 cytotox 4.1µM, HT1080-NT tox 5.2µM
Cc1noc(C)c1CSc1nc2ccccc2c(=O)n1-c1ccccc1	KB-V1 MDR tox 5.8µM, HT1080 IDH1KD tx 9.2µM, KB-3-1 cytotox 5.8µM, HT1080-NT tox inconclusive
CSc1ncccc1C(=O)Nc1ccccc1N1CCOCC1	TGFb SMAD3 inh inconclusive, KB-V1 MDR tox 21µM
O=C1NC2(CCC3(CC2)OCCO3)NN1c1ccccc1	HT1080 IDH1KD tx 7.31µM, HT1080-NT tox 6.51µM
COc1ccc(-c2nn(C)c3sc(C(=O)N4CCN(c5cccc(Cl)c5)CC4)cc23)cc1OC	none (no result: HT1080 IDH1KD tx, HT1080-NT tox)
COC(=O)c1ccc(COc2ccccc2/C=C(\C#N)C(=O)Nc2ccccc2C)cc1	none
Cc1ccc(-n2c(SCC(=O)N/N=C/c3c(C)nn(-c4ccccc4)c3C)nc3ccccc3c2=O)cc1	TGFb SMAD3 inh inconclusive
COc1ccc2nc(N/C(N)=N/S(C)(=O)=O)nc(C)c2c1	KB-V1 MDR tox 2.06µM, KB-3-1 cytotox 8.2µM, HT1080-NT tox inconclusive
COc1ccc(CN(C(=S)Nc2ccccc2)C2CC(=O)N(c3ccc(Cl)cc3)C2=O)cc1 (configuration not stated)	TGFb SMAD3 inh inconclusive, HT1080 IDH1KD tx inconclusive, KB-3-1 cytotox inconclusive, HT1080-NT tox 12µM
CCOc1ccc(CC(=O)Nc2c(C(=O)Nc3ccc(OC)cc3OC)oc3ccccc23)cc1	none (no result: HT1080 IDH1KD tx, HT1080-NT tox)
O=C(NC1CCCCC1)c1cccs1	none
C=CCn1c(SCC(=O)c2ccccc2)nnc1-c1ccc2c(c1)OCO2	KB-V1 MDR tox 21µM
CCCOc1ncnc2c1[nH]c1ccc(OC)cc12	KB-V1 MDR tox 15µM, KB-3-1 cytotox inconclusive
COCCCn1c(N)c(-c2nc3ccccc3n2C)c2nc3ccccc3nc21	HT1080 IDH1KD tx inconclusive
COc1cccc(C(=O)NC2CCCC2)c1	none
COc1cc(NC(=O)c2cccc(Cl)c2Cl)ccc1NC(=O)c1cc2ccccc2o1	none (no result: HT1080 IDH1KD tx, HT1080-NT tox)
CC1=NN(C(=O)c2ccncc2)C(=O)C1N=Nc1ccc2ccccc2c1 (configuration not stated)	TGFb SMAD3 inh inconclusive, KB-V1 MDR tox 6.5µM, KB-3-1 cytotox inconclusive
COc1cccc(OCCc2c(C)n[nH]c2C)c1	KB-V1 MDR tox 21µM, KB-3-1 cytotox inconclusive
Cc1ccc(S(=O)(=O)C(CNC(=O)c2ccccc2F)c2cccs2)cc1 (configuration not stated)	none (no result: HT1080 IDH1KD tx, HT1080-NT tox)
CC(C)(C)OC(=O)NCCc1nnc(S(=O)(=O)Cc2ccc(Cl)cc2Cl)o1	TGFb SMAD3 inh 10µM, HT1080 IDH1KD tx 16µM, HepG2 viability 14µM, HT1080-NT tox 18µM
Oc1ccccc1-c1cc(C(F)(F)C(F)F)nc(-c2ccccc2)n1	none
Clc1ccc2nnc(Cl)n2n1	none
Cc1cc(C)n(-c2nc3ccccc3nc2Nc2cccc(C(F)(F)F)c2)n1	none (no result: HT1080 IDH1KD tx, HT1080-NT tox)
Cc1cccc(NC(=O)CSc2nc3ccccc3c3nc(CCc4c(C)n[nH]c4C)nn23)c1	TGFb SMAD3 inh inconclusive, KB-V1 MDR tox 23µM!, HT1080 IDH1KD tx inconclusive, KB-3-1 cytotox inconclusive, HT1080-NT tox inconclusive
